Screening data: PubChem, several laboratories
TNF death inh: TNF-alpha cell death inhibition in Jurkat FADD-/- cells | Jurkat FADD-/- TNF necroptosis rescue, ATP luminescence, 24 h; 0 = TNF only, 100 = no-TNF cells | activation (protection from cell death), % at 10 µM | hit rate 0.068% among 220,000 | AID 463075;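 active means activation, meaning protection from cell death, of at least 50% relative to plate controls; inactive means activation below 50%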;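 further: necroptosis triggered by 40 ng/mL TNF-alpha added together with compound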
Mcl1-Bid inh: Mcl-1/Bid interaction inhibition; TR-FRET Mcl-1/Bid-Dy647 peptide binding, 1536-well; AID 1021; inhibition, % at 21.7 µM; hit rate 0.97% among 220,000; Q07820;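 active means compounds that cut the binding signal by more than half at the single screening dose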;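 further: His-tagged Mcl-1 with europium anti-His antibody binding Bid BH3 peptide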
Target sequence (Q07820 whole entry, looked up): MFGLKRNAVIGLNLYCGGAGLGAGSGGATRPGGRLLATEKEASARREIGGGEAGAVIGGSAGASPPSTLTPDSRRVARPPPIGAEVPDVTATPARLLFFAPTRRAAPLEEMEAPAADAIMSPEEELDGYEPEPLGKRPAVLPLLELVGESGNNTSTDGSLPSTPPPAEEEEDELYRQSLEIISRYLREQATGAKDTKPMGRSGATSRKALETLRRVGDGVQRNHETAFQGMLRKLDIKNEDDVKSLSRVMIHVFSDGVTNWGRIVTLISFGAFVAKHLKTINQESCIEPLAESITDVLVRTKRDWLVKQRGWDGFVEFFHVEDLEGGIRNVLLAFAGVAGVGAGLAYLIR
zVAD death inh: L929 zVAD cell death inhibition; viability rescue, % at 10 µM; hit rate 0.38% among 220,000; L929 zVAD necroptosis rescue, ATP luminescence, 24 h; with zVAD 60 µM;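 active means activation, scaled between plate controls, above about 75%, limit read from the data; inactive means activation under that limit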
Bim-Mcl-1: disrupts Bim peptide binding to human Mcl-1; Q07820; Bead-based flow cytometry, Bim peptide-Mcl-1 binding; inhibition, % at 10 µM; hit rate 0.1% among 190,000; AID 1009; in the data active means inhibition above about 40%
Mcl1-Noxa inh: disrupts binding of human Mcl-1 to Noxa peptide. TR-FRET Mcl-1/Noxa peptide binding, 2 h. hit rate 1.5% among 220,000. inhibition, % at 21.7 µM;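 active means compounds that cut the protein-peptide binding signal by more than 50% relative to plate controls in a single-dose test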;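 further: His-tagged Mcl-1 with rhodamine Noxa BH3 peptide and terbium anti-His antibody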
MCL1 BIM primary: inhibitors of human MCL1 binding to BIM-BH3 peptide; GST-MCL1 / FITC-Bim-BH3 fluorescence polarization; inhibition, % at 10.9 µM; hit rate 0.68% among 320,000; AID 2057;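 active means inhibition above the mean inhibition of all tested compounds plus 3 SD, set per campaign, cut at about 40% in these data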;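 further: higher means more loss of mP so more displacement of Bim peptide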
Large screens that a line does not name were inactive. Hits are enriched below; roughly 2.4% of the tested compounds scored in any of these assays.

CCOc1ccc(CCNC(=O)C2CC(C)=CCC2C(=O)O)cc1OCC (stereo not drawn)	none (no result: TNF death inh, Mcl1-Bid inh, zVAD death inh, Bim-Mcl-1, Mcl1-Noxa inh)
CSCc1nc2sc(C(=O)Nc3nc(C)cs3)c(C)c2c(=O)[nH]1	Mcl1-Noxa inh 78.6
COC(=O)c1[nH]c2cc(OC)c(OC)cc2c1NC(=O)CN1C[C@H]2C[C@@H](C1)c1cccc(=O)n1C2	none (no result: TNF death inh, Mcl1-Bid inh, zVAD death inh, Bim-Mcl-1, Mcl1-Noxa inh)
Cc1ccc(C)c(NC(=O)C(Sc2ncnc3ccccc23)c2ccccc2)c1 (stereo not drawn)	none
CC(=O)N1CCOc2ccc(S(=O)(=O)N3CCN(c4cc(C)ccc4C)CC3)cc21	none (no result: TNF death inh, Mcl1-Bid inh, zVAD death inh, Bim-Mcl-1, Mcl1-Noxa inh)
CC#CC(=O)N1CCC(Oc2cccc(C(=O)NCc3ccccn3)c2)CC1	none (no result: TNF death inh, Mcl1-Bid inh, zVAD death inh, Bim-Mcl-1, Mcl1-Noxa inh)
COc1cccc(C(=O)N2CCN(C3CCC(c4ccccc4)CC3)CC2)c1OC (stereo not drawn)	Mcl1-Bid inh 55
CCC1CCCCN1CCCNC(=O)Cn1nc(C)n2nc(-c3ccccc3)cc2c1=O (stereo not drawn)	none (no result: TNF death inh, Mcl1-Bid inh, zVAD death inh, Bim-Mcl-1, Mcl1-Noxa inh)
CC1CC(C)CN(c2ncnc3c2cnn3Cc2ccc(Cl)cc2)C1 (stereo not drawn)	Mcl1-Noxa inh 64.0
CCOC(=O)c1c(-c2ccco2)csc1NC(=O)CSc1nnc(N)s1	Mcl1-Bid inh 80.4
CCOc1cc(/C=N/Nc2nc(-c3cccs3)c(NC(C)=O)s2)ccc1O	Mcl1-Noxa inh 101.4 (no result: Bim-Mcl-1)
Cc1ccc(OCc2cc(C(=O)NC3CCOC3)no2)cc1C (stereo not drawn)	none (no result: TNF death inh, Mcl1-Bid inh, zVAD death inh, Bim-Mcl-1, Mcl1-Noxa inh)
O=C1CS(=O)(=O)c2ccccc2N1	none (no result: TNF death inh, Mcl1-Bid inh, zVAD death inh, Bim-Mcl-1, Mcl1-Noxa inh)
O=C(CN1CCN(C(=O)c2ccco2)CC1)Nc1c2c(nc3c1CCC3)CCCC2	Mcl1-Bid inh 51 (no result: MCL1 BIM primary)
Cc1[nH]n(-c2ccccc2)c(=O)c1N=Nc1ccc2c(c1)OCO2	none
CC(C)C(=O)Nc1ccc(NC(=O)c2ccc([N+](=O)[O-])cc2Cl)cc1	none
COc1ccccc1C(=O)NCCCCNC(=O)c1ccccc1OC	none (no result: TNF death inh, Mcl1-Bid inh, zVAD death inh, Bim-Mcl-1, Mcl1-Noxa inh)
CCOC(=O)C1CCCN(C(=O)c2ccc3c(=O)n(Cc4ccccc4OC)c(=S)[nH]c3c2)C1 (stereo not drawn)	none (no result: TNF death inh, Mcl1-Bid inh, zVAD death inh, Bim-Mcl-1, Mcl1-Noxa inh)
COc1ccc(NS(=O)(=O)c2cccs2)cn1	none
COc1ccc(Cn2c(=O)[nH]c3cc(C(=O)NCc4ccc5c(c4)OCO5)ccc3c2=O)cc1	Mcl1-Bid inh 56
Cn1c(/N=C/c2c(O)ccc3ccccc23)nc2ccccc21	Mcl1-Bid inh 56
N=c1c(C(=O)NCc2ccco2)cc2c(=O)n3ccccc3nc2n1Cc1ccc(Cl)cc1	none (no result: Mcl1-Bid inh, Mcl1-Noxa inh)
CC(=O)Nc1sc(NC(=O)c2ccc(Cl)cc2)nc1-c1cccs1	none
CC(/C=C1\SC(=Nc2cccnc2)NC1=O)=C\c1ccccc1	none (no result: Bim-Mcl-1)
CCCSC1=N/C(=C\c2ccc([N+](=O)[O-])o2)C(=O)S1	Mcl1-Noxa inh 78.8 (no result: MCL1 BIM primary)
CCc1ccc(-c2nc(CS(=O)CC(=O)NCc3ccco3)c(C)o2)cc1 (stereo not drawn)	none (no result: TNF death inh, Mcl1-Bid inh, zVAD death inh, Bim-Mcl-1, Mcl1-Noxa inh)
CCOC(=O)c1sc2nc3c(SCC(=O)O)cc(C(=O)c4cc(F)ccc4O)cn3c(=O)c2c1C	Mcl1-Noxa inh 86
COc1ccc(C(=O)Nc2ccc3ccccc3c2)cc1OC	none (no result: TNF death inh, Mcl1-Bid inh, zVAD death inh, Bim-Mcl-1, Mcl1-Noxa inh)
O=C(CNc1ccc2ccccc2c1)N/N=C/C=C/c1cccc([N+](=O)[O-])c1	Mcl1-Noxa inh 77
CCS(=O)(=O)N1CCC(NC(=O)C(Cc2cc(OC)ccc2OC)NC(C)=O)CC1 (stereo not drawn)	none (no result: TNF death inh, Mcl1-Bid inh, zVAD death inh, Bim-Mcl-1, Mcl1-Noxa inh)
COc1ccc(N2C(=O)CC(NC34CC5CC(CC(C5)C3)C4)C2=O)c(OC)c1 (stereo not drawn)	Mcl1-Bid inh 57
COc1cccc(C(Nc2ccccn2)c2oc(CO)cc(=O)c2O)c1 (stereo not drawn)	Mcl1-Noxa inh 74.2
Cc1[nH]c2ccccc2c1/C=N/Nc1ccc([N+](=O)[O-])cc1	Mcl1-Noxa inh 75.4
COc1ccccc1CCc1nnc(CCC(=O)NC(C)Cc2cccnc2)o1 (stereo not drawn)	Mcl1-Bid inh 82.9
CC1(C)N([O-])c2cc([N+](=O)[O-])ccc2[N+]1=O	Mcl1-Noxa inh 85, MCL1 BIM primary 45 (no result: Bim-Mcl-1)
NC(=O)NC(CC(=O)NCCc1ccc(S(N)(=O)=O)cc1)c1ccc(Cl)cc1 (stereo not drawn)	Mcl1-Bid inh 84 (no result: Bim-Mcl-1)
Cc1ccc(C2C(C#N)=C(N)Oc3c2sc2ccccc32)o1 (stereo not drawn)	Mcl1-Noxa inh 73.9
CCCCN(C1CCS(=O)(=O)C1)S(=O)(=O)c1ccc(OC)c(OC)c1 (stereo not drawn)	none (no result: TNF death inh, Mcl1-Bid inh, zVAD death inh, Bim-Mcl-1, Mcl1-Noxa inh)
Cc1cccc(N2CCN(C(=O)c3c(-c4ccccc4Cl)noc3C)CC2)c1C	none (no result: TNF death inh, Mcl1-Bid inh, zVAD death inh, Bim-Mcl-1, Mcl1-Noxa inh)
O=C(N/N=C/c1cc(Br)ccc1O)c1ccncc1	none (no result: Bim-Mcl-1)
COc1ccc2cc(C(=O)N3CCC(Cc4ccccc4)CC3)[nH]c2c1	none (no result: TNF death inh, Mcl1-Bid inh, zVAD death inh, Bim-Mcl-1, Mcl1-Noxa inh)
O=C1c2ccccc2-c2onc3c(Oc4ccccc4)cc(O)c1c23	Mcl1-Noxa inh 59.2 (no result: MCL1 BIM primary)
Cc1ccccc1NC(=O)Cn1c(O)c(N=NC(=O)c2ccccc2O)c2ccccc21	Mcl1-Bid inh 66.0
Cc1ccc(NC(=O)Cn2c(O)c(N=NC(N)=O)c3ccccc32)cc1	none (no result: Bim-Mcl-1)
COc1ccccc1C(=O)N1CCN(c2ccccn2)CC1	none
CCOC(=O)N1CCN(Cc2c(F)cccc2F)CC1	Mcl1-Bid inh 52
O=C(COc1ccccc1)Nc1ccc2c(c1)Cc1cc(NC(=O)COc3ccccc3)ccc1-2	Bim-Mcl-1 113.0
COc1ccccc1C1NC=C([N+](=O)[O-])C=C1[N+](=O)[O-] (stereo not drawn)	Mcl1-Noxa inh 77
CSC1=NSC2=NC(=O)/C(=C/c3coc4ccc(O)cc4c3=O)C(=N)N12	Mcl1-Noxa inh 62
COc1ccc(/C=N/Nc2nc(-c3ccc(C)cc3)c(NC(C)=O)s2)cc1	none (no result: Bim-Mcl-1)
O=C(NNC(=O)c1cc(Br)c(Br)s1)c1ccncc1	none (no result: TNF death inh, Mcl1-Bid inh, zVAD death inh, Bim-Mcl-1, Mcl1-Noxa inh)
CC1=C(C#N)c2nc(N)c(C#N)c(C)c2/C1=C\c1ccc(-c2ccccc2C(=O)O)o1	Mcl1-Noxa inh 81.7 (no result: MCL1 BIM primary)
COc1cccc(OC)c1C(=O)N1CCN(c2ccccn2)CC1	Mcl1-Bid inh 95
O=C(O)c1ccc2nc(-c3ccccc3)sc2c1	none
CCN1/C(=C/C=C/c2oc3ccc4ccccc4c3[n+]2CC)Oc2ccc3ccccc3c21	Mcl1-Bid inh 89, MCL1 BIM primary 135
N[C@@H](Cc1ccc(O)cc1)c1nnc([C@H](CC(=O)O)NC(=O)C2CCNCC2)o1	none
CCOC(=O)CN1C(=O)/C(=C/c2ccc(Cl)cc2)Oc2ccccc21	none (no result: TNF death inh, Mcl1-Bid inh, zVAD death inh, Bim-Mcl-1, Mcl1-Noxa inh)
Cc1cccc(C)c1NC(=O)CN(C)C(=O)c1ccc2c(=O)n3c(nc2c1)CCC3	none (no result: TNF death inh, Mcl1-Bid inh, zVAD death inh, Bim-Mcl-1, Mcl1-Noxa inh)
Cc1cc2ccccc2n1CCNC(=O)c1ccccc1	none
COCC(=O)Nc1ccccc1C(=O)Nc1ccc(OC)cc1	none
CC(C)(C)OC(=O)N/N=C/c1cc(N=Nc2ccccc2)ccc1O	none
Cc1sc2nc(SCC(=O)Nc3ccccc3F)[nH]c(=O)c2c1C	none (no result: TNF death inh, Mcl1-Bid inh, zVAD death inh, Bim-Mcl-1, Mcl1-Noxa inh)
